Among the data in PubChem BioAssay (NCATS) are activation, Potency and viability values, retold here.

“And” between values parts separate entries of the source, which are not always exact repeats. Equal values may be shown once. Results filed as inconclusive are left out. A number with no mark means an inactive call. The source made the active and inactive calls. The call rests on the fitted dose curve; in most records, active means well fitted curve in the direction sought with a large enough effect; inconclusive means small, poorly fitted or top-dose-only effect, or another doubt; inactive means no such curve, though single readings can be large; an effect the other way counts as inactive or inconclusive.

For test [1], the target named is Cellular tumor antigen p53 (Homo sapiens) (UniProt P04637). Nature of the test: Primary qHTS for small molecule compounds that upregulate eGFP-tagged delta133p53alpha (in N-terminal) cells. (AID 2060322). Further: nearly all actives have a fitted effect of over 75% in size. Further: potency means the concentration at half of the fitted maximal effect.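 On activation: series mostly up to about 56 µM; 0% = DMSO vehicle and 100% = reference activator.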 The settings on record: NCI-H358 eGFP-delta133p53alpha fluorescence, 24 h; activation: active compounds read high. The method, boiled down:
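NCI-H358 cells pre-induced 24 h with 10 ng/ml doxycycline to express N-terminal eGFP-delta133p53alpha, then dosed 24 h at 37C without doxycycline; fixed, Hoechst-stained, GFP intensity by laser scanning cytometry, normalized to DMSO (0%) and 57.5 uM 5-azacytidine (100%).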

In test [2] the target is Retinaldehyde dehydrogenase 3 (Homo sapiens) (UniProt P47895). Description: qHTS for Inhibitors of the Aldehyde Dehydrogenase Family (ALDH1A3) Primary screen (AID 2061315).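 Further: plate controls were DMSO vehicle for no effect and reference inhibitor for full effect.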
A short description of test [3]: BET inhibitor-based combinations targeting novel dependencies in MECOM-rearranged (r) AML: SET-2 cell line (AID 2202231). Further: nearly all actives have a fitted effect of over 35% in size. Further: potency means the concentration at half of the fitted maximal effect.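 On viability: plate controls were DMSO treated cells for no effect and wells without cells for full effect.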 The settings on record: SET-2 AML cells viability, CellTiter-Glo luminescence, 48 h; viability: active compounds read low, concentration not given here. In outline: (§1)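 Luminescent ATP readout (CellTiter-Glo) after 48 hr drug exposure gives viability. Curves span 11 concentrations and are normalized to DMSO and empty wells. Activity is reported as area under the curve and its Z-transform within each cell line.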

Test [4] is described as follows: BET inhibitor-based combinations targeting novel dependencies in MECOM-rearranged (r) AML: OCI-AML3 cell line (AID 2202232). Further: nearly all actives have a fitted effect of over 35% in size. Further: potency means the concentration at half of the fitted maximal effect. The settings on record: Potency: OCI-AML3 viability. In outline: as §1
Test [5] in a line: BET inhibitor-based combinations targeting novel dependencies in MECOM-rearranged (r) AML: AML-191 cell line (AID 2202236; further: nearly all actives have a fitted effect of over 35% in size; further: potency means the concentration at half of the fitted maximal effect). In outline: as §1
Test [6] in a line: BET inhibitor-based combinations targeting novel dependencies in MECOM-rearranged (r) AML: MV-4-11 cell line (AID 2202233). Further: nearly all actives have a fitted effect of over 45% in size. Further: potency means the concentration at half of the fitted maximal effect. In outline:
(§2)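 Luminescent ATP readout (CellTiter-Glo, 15 min at room temperature) after 48 hr drug exposure gave viability. Dose-response curves, normalized to DMSO and empty-well controls, were summarized as area under the curve and its mean-centred Z-score.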

Test [7] can be described thus: BET inhibitor-based combinations targeting novel dependencies in MECOM-rearranged (r) AML: AML-194 cell line (AID 2202237; further: nearly all actives have a fitted effect of over 40% in size; further: potency means the concentration at half of the fitted maximal effect). The method, boiled down: as §1
A short description of test [8]: BET inhibitor-based combinations targeting novel dependencies in MECOM-rearranged (r) AML: HNT-34 cell line (AID 2202234). Further: nearly all actives have a fitted effect of over 35% in size. Further: potency means the concentration at half of the fitted maximal effect. In outline:
as §2

The nature of test [9]: BET inhibitor-based combinations targeting novel dependencies in MECOM-rearranged (r) AML: UCSD-AML1 cell line (AID 2202235).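 Further: series mostly up to about 46 µM; plate controls were DMSO vehicle wells for no effect and blank wells for full effect; nearly all actives have a fitted effect of over 40% in size.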 The method, boiled down: as §2

Sequence of Cellular tumor antigen p53 (Homo sapiens) (P04637 whole entry, looked up): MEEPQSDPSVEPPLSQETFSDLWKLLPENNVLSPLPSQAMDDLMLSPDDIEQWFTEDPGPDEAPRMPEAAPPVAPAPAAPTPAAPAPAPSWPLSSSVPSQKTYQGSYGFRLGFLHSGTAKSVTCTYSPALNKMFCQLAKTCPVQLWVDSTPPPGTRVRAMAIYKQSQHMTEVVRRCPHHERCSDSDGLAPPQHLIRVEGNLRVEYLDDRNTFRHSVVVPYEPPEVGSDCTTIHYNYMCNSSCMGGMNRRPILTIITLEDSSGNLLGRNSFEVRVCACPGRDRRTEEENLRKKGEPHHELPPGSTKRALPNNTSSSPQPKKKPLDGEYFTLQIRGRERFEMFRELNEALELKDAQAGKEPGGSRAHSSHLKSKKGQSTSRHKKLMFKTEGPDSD

Consider `CC(=O)OCC1=C(C(=O)O)N2C(=O)[C@@H](N)[C@H]2SC1`, for which, in test [1], the activation was 19.8% and -5.67%. Also, the Potency result in [2] is “inactive”.

With `O=C(C[C@@H]1NCCC[C@H]1O)Cn1cnc2ccccc2c1=O`, the Potency in test [1] was 0.239 µM (active). Further, the Potency entry in [2] is “inactive”.

Consider `C[C@]12Cc3cn[nH]c3C[C@@H]1CC[C@@H]1[C@@H]2CC[C@@]2(C)[C@H]1CC[C@]2(C)O`, for which, in test [1], the activation was -21.8%. In addition, the viability in [3] was 57.3%. For the same compound, the Potency result in test [4] and in [5] was “inactive” throughout.

For `COc1cccc2c1C(=O)c1c(O)c3c(c(O)c1C2=O)C[C@@](O)(C(=O)CO)CC3OC1CC(N2CCOC(OC)C2)C(O)C(C)O1` (some centres undefined), the Potency in [1] was 0.0276 µM (active); in [3] it was 0.0033 µM (active); in [4], 0.0047 µM (active); in test [5] it was 0.0053 µM (active).

Consider `COCC1(CO)C(=O)C2CCN1CC2` (centres undefined), for which, in test [1], the activation was -22.4%. The Potency in test [3] is 26.3 µM (active); in test [4], 4.68 µM (active); in test [6] it was 10.5 µM (active); in [5] it was 10.5 µM (active); in [7], 10.5 µM (active).

As to `Cc1sc2c(c1C)C(c1ccc(Cl)cc1)=N[C@@H](CC(=O)OC(C)(C)C)c1nnc(C)n1-2`, the activation in [1] is -35.4% and 15.6%. The Potency is 0.263 µM (active) in [4], 0.209 µM (active) in test [6], 0.662 µM (active) in test [8] and 0.662 µM (active) in test [5].

For `CN1[C@H]2CC(O)C[C@H]1[C@H]1O[C@H]12` (some centres undefined), the activation in [1] is -21%. The viability in [3] was 118%. Moreover, the Potency entry in test [4], in test [9], in test [5] and in test [7] was “inactive” each time.

Regarding `O=C1CC[C@@]2(O)[C@H]3Cc4ccc(O)c5c4[C@@]2(CCN3CC2CC2)[C@H]1O5`, in [1], the activation was -5.99% and 2.51%. The Potency result in test [4], in [9], in [5] and in test [7] was “inactive” in each case.

Regarding `CCCC[N+]1(C)[C@H]2CC(OC(=O)[C@H](CO)c3ccccc3)C[C@H]1[C@H]1O[C@H]12` (some centres undefined), in test [1], the activation is -13.2%. Also, in [3], the viability is 109%. Moreover, the Potency result in test [8], in test [9], in [5] and in test [7] was “inactive” in each case.

Turning to `C[C@]12CCC(=O)C(O)=C1CC[C@@H]1[C@@H]2CC[C@]2(C)C(=O)CC[C@@H]12`, in test [1], the activation is 6.69%. In addition, the viability in [3] was 97.8%. For the same compound, the Potency result in test [4], in [8], in test [9], in test [5] and in test [7] was “inactive” throughout.

As to `C#C[C@]1(O)C=C[C@H]2[C@@H]3CCC4=CC(=O)CC[C@@H]4[C@H]3CC[C@@]21CC`, the activation in [1] is 10.7%. The Potency in test [6] was 18.6 µM (active). In addition, the Potency entry in test [9] and in [7] was “inactive” each time.

Consider `C[C@]12CC[C@@H]3c4ccc(OC(=O)N(CCCl)CCCl)cc4CC[C@H]3[C@@H]1CC[C@@H]2OP(=O)(O)O`, for which the activation in test [1] is -2.49% and -2.33%. Also, the Potency entry in test [2], in test [4], in test [6], in [8] and in test [9] was “inactive” throughout. For the same compound, in test [3], the viability was 112%.

With `C[C@]12CC[C@H]3[C@@H](CCC4=CC(=O)CC[C@@]43C)[C@H]1CC[C@H]2OC(=O)CCC1CCCC1`, the activation in test [1] is 28.3%. The Potency result in [8], in test [9] and in test [5] was “inactive” in each case.

Consider `C#CC1(O)CCC2C3CCC4=CC(=O)CCC4(C)C3CCC21C` (centres undefined), for which the activation in [1] is 2.51%. The viability in [3] was 107%. Further, the Potency result in test [8], in test [5] and in [7] was “inactive” in each case.

`O=S(=O)(CC1CS1)c1ccc(Oc2ccccc2)cc1` (centres undefined): the activation in test [1] was -10.4%. Also, the Potency in test [4] is 16.6 µM (active); in [6] it was 11.8 µM (active); in [8], 20.9 µM (active).

`C[C@](O)(COc1ccc(C#N)cc1)C(=O)Nc1ccc(C#N)c(C(F)(F)F)c1`: the activation in test [1] is -20%. The Potency entry in test [4], in test [6], in [9] and in [7] was “inactive” each time.

As to `COC1(CS(=O)c2ccccc2)CCN(CCc2c[nH]c3ccc(F)cc23)CC1` (centres undefined), in [1], the activation is -25%. The viability in test [3] is 110%. Besides, in test [4], the Potency is 14.8 µM (active). Further, the Potency entry in test [9] and in [5] was “inactive” in each case.

Turning to `COc1ccc(C(=O)c2c(C)n(CCN3CCOCC3)c3cc(I)ccc23)cc1`, the activation in [1] was 27.2%. Besides, the Potency in test [3] was 13.2 µM (active); in test [5] it was 6.61 µM (active). In addition, the Potency result in test [9] is “inactive”.

Turning to `C[C@]12CC[C@@H]3[C@@H](CCC4=CC(=O)CC[C@@H]43)[C@@H]1CC[C@@H]2OC(=O)CCc1ccccc1`, the activation in test [1] was 7.88%. The viability in test [3] was 104%. The Potency in test [6] was 18.6 µM (active). Moreover, the Potency result in test [9] and in test [5] was “inactive” in each case.

Turning to `CSCC[C@@H](NC(=O)[C@@H](Cc1ccccc1)NC(=O)CNC(=O)CNC(=O)[C@@H](N)Cc1ccc(O)cc1)C(=O)O`, the activation in test [1] is 22.9%. Further, the viability in [3] is 119%. Besides, the Potency result in [6], in [8] and in test [7] was “inactive” in each case.

As for `CCCCCC[C@H]1C(=O)O[C@H](C)[C@H](NC(=O)c2cccc(NC=O)c2O)C(=O)O[C@@H](C)[C@@H]1OC(=O)CC(C)C`, in test [1], the activation was -21.7%. In test [6], the Potency is 1.32 µM (active). Besides, the Potency entry in test [9] and in test [7] was “inactive” each time.
